Screening results (PubChem)
A selection: hits, their analogues and other compounds. The true share with any hit is near 0.99%.
NS1 inh: blocks influenza NS1 protein function | Potency, µM (doses to about 46.1 µM), for inactives: at the top dose activity, positive = more growth | 0.4% of 270,000 active | AID 2326; calls by dose curve; note: actives are rising curves; nearly all actives have a fitted effect of over 50% in size
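Read-out: OD600 growth recovery of NS1-expressing budding yeast. Cells grown overnight at 30C in -URA glucose medium, washed, resuspended and diluted 1:100 in 2% galactose assay medium, pH 6.0. Same strain lacking NS1 served as positive control.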
AmpC inh no detg: AmpC beta-lactamase inhibition without detergent; AmpC nitrocefin hydrolysis, absorbance 480 nm, 0.0001% Triton; P00811; Potency, µM (titrated, usually from 57.1 µM), inactives show at the highest dose activity change, negative = inhibition, hits mostly inhibitors; 0.52% of 330,000 active;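 note: plate controls were no compound for no effect and no enzyme for full effect; nearly all actives have a fitted effect of over 20% in size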
Target sequence (P00811 whole entry, looked up): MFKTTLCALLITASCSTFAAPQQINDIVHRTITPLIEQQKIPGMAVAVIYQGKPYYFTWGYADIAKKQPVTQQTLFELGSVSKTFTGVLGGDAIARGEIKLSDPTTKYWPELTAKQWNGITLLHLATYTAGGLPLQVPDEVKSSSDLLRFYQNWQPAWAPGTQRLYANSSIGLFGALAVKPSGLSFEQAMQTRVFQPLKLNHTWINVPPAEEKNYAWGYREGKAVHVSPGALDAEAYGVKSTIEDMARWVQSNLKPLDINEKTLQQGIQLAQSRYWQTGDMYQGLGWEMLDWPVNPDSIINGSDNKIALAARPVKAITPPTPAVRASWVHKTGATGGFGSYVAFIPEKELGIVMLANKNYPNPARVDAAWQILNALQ
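AmpC (5.3 nM in the dispensed reagent) in 20 mM phosphate pH 7.0 with 0.01% (detergent screen) or 0.0001% Triton X-100 was preincubated with compounds for 15 min at room temperature. Nitrocefin was then added from an 800 uM solution, and hydrolysis was followed at 480 nm.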
AMA1-RON2 inh: disrupts binding of P. falciparum AMA1 to RON2; AlphaScreen AMA1-biotinylated RON2 peptide binding; AID 720542; 0.2% of 360,000 active; Potency, µM (doses to about 58.2 µM), without a hit: top-dose activity change, negative = inhibition, usual class: inhibitors;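 note: 0% = vehicle wells and -100% = peptide control; nearly all actives have a fitted effect of over 45% in size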
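AMA1 (3D7) with his tag at 25 nM final met compounds first, then biotinylated RON2 peptide at 25 nM; detection used donor plus acceptor beads, 10 µg/mL apiece, read by AlphaScreen after 30 min at room temperature.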
AmpC detergent: inhibitors of E. coli AmpC beta-lactamase with detergent | P00811 | AmpC hydrolysis of nitrocefin, absorbance 480 nm, 0.01% Triton | Potency, µM (titrated, usually from 114 µM), for the others: top-dose activity change, negative = inhibition, usual class: inhibitors | 0.041% of 370,000 active;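 note: 0% = no-compound wells and -100% = no-enzyme wells; nearly all actives have a fitted effect of over 25% in size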
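AmpC (5.3 nM in the dispensed reagent) in 20 mM phosphate pH 7.0 with 0.01% (detergent screen) or 0.0001% Triton X-100 was preincubated with compounds for 15 min at room temperature. Nitrocefin was then added from an 800 uM solution, and hydrolysis was followed at 480 nm.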
SARS PLP yeast: blocks SARS-CoV papain-like protease in a yeast assay. Potency, µM (series often up to 32.9 µM), for the others: at the highest dose activity, positive = growth rescue, usual class: activators. AID 485353. 0.19% of 330,000 active. S. cerevisiae expressing SARS-CoV PLpro, growth rescue; calls by dose curve; note: 0% is about no effect; nearly all actives have a fitted effect of over 55% in size
* = called active by the depositor; ? = inconclusive; · = no result given. Unless noted, calls come from the whole dose curve; as a rule, active = well fitted curve in the direction sought with a large enough effect; inconclusive = small, poorly fitted or top-dose-only effect, or another doubt; inactive = no such curve, though single readings can be large; an effect the other way counts as inactive or inconclusive. Potency is the fitted concentration of half-maximal effect.

SMILES | NS1 inh | AmpC inh no detg | AMA1-RON2 inh | AmpC detergent | SARS PLP yeast
Cc1cccc(C)c1-n1ncc(C(=O)N2CCN(c3ccccc3)CC2)c1C1CCN(C(=O)OC(C)(C)C)CC1 | · | · | · | 10% | ·
CCOc1ccc(-c2cn(-c3cccc(SC)c3)c(=O)[nH]2)cc1 | -2% | 35µM* | -1% | -13% | 5%
CCC(Oc1ccccc1)C(=O)NC1C(=O)N2C1SC(C)(C)C2C(=O)O (stereo not given) | 0% | 28µM* | 23% | 32µM* | 0%
CC1CCN(C(=O)C(Cc2ccccc2)n2cccc2)CC1 (stereo not given) | -7% | 10µM* | -7% | ? | 2%
Cc1cc(C)c(NC(=O)C[C@H](CC(=O)O)c2cccc3ccccc23)c(C(=O)N2CCC3(CCCC3)CC2)c1 | 10µM* | · | · | · | ·
O=C(NNc1nc(-c2ccccc2)c2cc(Br)ccc2n1)c1ccc(S(=O)(=O)N2CCCCC2)cc1 | ? | -20% | 63% | -6% | -6%
Cn1c(C23CC4CC(CC(C4)C2)C3)n[nH]c1=S | 23% | -12% | 4% | -17% | 13µM*
CCOC(=O)CCCCC(=O)c1[nH]c(=O)[nH]c1CSc1nc(-c2ccccc2)c(C#N)c(=O)[nH]1 | 6% | -22% | ? | -18% | 1%
CCC1=NN2C(=N)/C(=C\c3cccn3-c3ccc(C)cc3C)C(=O)N=C2S1 | · | 25µM* | 5% | ? | -23%
Fc1ccc(N2CCN(c3ncnc4nc[nH]c34)CC2)cc1 | -2% | 20µM* | 0% | ? | -6%
COc1ccc(S(=O)(=O)N2CCCC2)cc1Br | -3% | -12% | -4% | 0% | ?
COc1ccc(C(=O)/C=C/Nc2ccc([N+](=O)[O-])cc2C)cc1OC | -3% | 2µM* | 9% | 4% | 4%
O=C(CSc1cn(CCNC(=O)c2cccs2)c2ccccc12)NC1CCCC1 | -4% | 28µM* | 14% | ? | -4%
Cc1c(Cl)cccc1NC(=O)CN1C(=O)COc2ccc(S(=O)(=O)Nc3ccccc3)cc21 | · | · | · | 23% | ·
CCn1c2ccccc2c2cc(CN3CCN(Cc4cc(OC)ccc4O)CC3)ccc21 | · | 63% | 13µM* | -11% | 8%
Cc1ccc(S(=O)(=O)N2CCC(=O)N(C(COCc3cccc(Cl)c3)Cc3ccccc3)CC2)cc1 (stereo not given) | 21% | 4% | -17% | ? | 1%
Cc1onc(-c2ccccc2)c1C(=O)Nc1cccc(C#N)c1 | -20% | 11µM* | 12% | 3% | -3%
CCOc1ccc(NC(=O)c2cnn3c2NC(c2ccccc2)=CC3c2cccc(OC)c2OC)cc1 (stereo not given) | · | · | · | 19% | ·
COc1ccc(/C(C)=N/OCC(=O)N=Nc2c(O)[nH]c3ccc(Br)cc23)cc1 | 11% | -39% | 7% | ? | -4%
Nc1ccc2c3c(ccc([N+](=O)[O-])c13)CC2 | · | · | 28µM* | · | ·
O=C(Cn1nc(Cc2cccnc2)c2ccccc2c1=O)Nc1ccc2c(c1)OCO2 | -10% | 10µM* | 9% | 4% | 11%
Cc1onc(-c2ccccc2)c1C(=O)Nc1ccncc1 | ? | -12% | -7% | ? | 10%
O=C(CCNS(=O)(=O)c1ccc(Cl)cc1)N1CCC2(O)CCCCC2C1 (stereo not given) | ? | 15% | 5% | 40µM* | 10%
CCOC(=O)c1c(-c2ccc(C)o2)csc1NC(=O)CSc1nnnn1-c1ccccc1 | ? | 11µM* | -2% | -12% | -4%
COc1ccc(OC)c(NC2=C(Cl)C(=O)N(Cc3ccccc3)C2=O)c1 | -3% | -42% | 13µM* | -5% | -1%
CN(C=[N+](C)C)c1cccc2c1C(=O)c1ccccc1C2=O | 4% | -28% | 32µM* | -6% | 6%
O=C(CCCCCNC(=S)Nc1ccccc1)C[N+](=O)[O-] | · | -38% | 4% | -3% | -3%
Fc1ccc(Nc2ncnc3sc4c(c23)CCC4)cc1 | -20% | 0.32µM* | 9% | 0% | -4%
CC(C)CN(C(=O)COC(=O)c1ccccc1SCC(=O)N1CCCC1)C1CCS(=O)(=O)C1 (stereo not given) | · | · | 10µM* | · | ·
